# Source: the supplement of paper PMC6555819
# Columns and labels:
# Assay in all cases: PBM binding z-score (relative to random genomic background probes); higher = stronger binding; sequences stand for … in GC…GCGATTGACAGCGTAGAATGAAGG
# [1] = tested on: RARb homodimer (NR concentration 270 nM)
# Procedure, shortened: (§1)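 Binding buffer was PBS pH 7.4 with 2% milk, 0.02% Triton X-100, 1 mM DTT, 0.2 mg/mL BSA and 0.4 mg/ml salmon testes DNA. In it, ligand-free nuclear receptor dimers were incubated 1 h on custom Agilent 4×180K protein-binding microarrays carrying double-stranded probes. Antibodies against each partner (one per run) detected binding, and z-scores were calculated against random background probes after regression normalization of scanned fluorescence.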
# [2] = tested on: RARg:RXRa (NR concentration 270 nM, RXRa partner concentration 90 nM)
# Procedure, shortened: as §1
# [3] = tested on: RARg homodimer (NR concentration 270 nM)
# Procedure, shortened: as §1
# [4] = tested on: RXRa DBDmut IVT, anti-RXR (DBD mutation: RXRa K156A/R161A, NR concentration 90 nM)
# Procedure, shortened: as §1
# [5] = tested on: RXRa homodimer (NR concentration 180 nM)
# Procedure, shortened: as §1
# [6] = tested on: THRa:RXRa (NR concentration 90 nM, RXRa partner concentration 90 nM)
# Procedure, shortened: as §1
# [7] = tested on: THRa homodimer (NR concentration 90 nM)
# Procedure, shortened: as §1
# [8] = tested on: VDR:RXRa (NR concentration 270 nM, RXRa partner concentration 90 nM)
# Procedure, shortened: as §1
# [9] = tested on: VDR homodimer (NR concentration 270 nM)
# Procedure, shortened: as §1
Sequence,PBM binding z-score [1],PBM binding z-score [2],PBM binding z-score [3],PBM binding z-score [4],PBM binding z-score [5],PBM binding z-score [6],PBM binding z-score [7],PBM binding z-score [8],PBM binding z-score [9]
TTACCACGGTGAAAGGTCGTTGATGCACGCCTTG,1.77,2.34,1.01,0.51,3.04,1.69,0.129,1.99,1.53
AGAACGCGGGCAATGAGTTGATAGCACGGGTGGC,-0.332,0.0304,0.194,-0.0914,0.299,-0.395,-1.04,1.56,0.678
TAGCCTAGGTCGTGGGCCAGTATACCACGCGAAC,0.693,0.842,0.996,-0.872,0.851,0.795,-0.254,-0.199,-0.53
CCGAGTAGGTTATGGGACATTCAGGCAACGGTGA,0.969,0.533,0.86,0.181,0.607,0.565,0.413,0.258,0.326
GCTGCTAGGTCAACTGATGGTCAGCTATAGCTCG,3.72,5.34,5.69,1.79,3.41,3.03,1.11,1.82,-0.0243
CCTACTGGGCCAAAAAGGTCATAGATGCCGATAA,4.35,4.63,4.54,0.263,5.22,3.08,0.589,4.4,2
ACAGACAGGTGAGTGAATGTAACTCAGCTGGACG,-0.316,0.386,0.453,-0.311,0.676,0.0176,-0.644,-0.36,-0.199
CGAACTAGGGCAGAACAGGACAGTGAAGGATGAT,0.707,0.486,0.757,0.0235,-0.0297,1.58,-0.495,-0.31,-0.0975
CTACCAAGGTGAACAAGGTCGTTGTTTACTATTC,1.97,1.78,1.27,1.63,1.9,3.23,1.76,6.2,2.16
TCTTGTAGATCAATAGACGTTAAGAAAGTGCGCT,-0.66,-0.0458,0.0391,0.88,-0.042,-0.347,-0.846,0.326,0.0604
TGTGCTAGGTCAGTTGGTCAGCTAACGAGCTGCC,2.66,2.6,3.48,-0.535,0.793,1.14,-0.0529,-0.0889,-0.504
TAGCCTAGGTCATTGGCCAGTATACCACGCGAAC,2.76,3.66,3.92,1.68,3.22,2.66,0.992,2.18,1.26
CCTGCTAGGTCATGGTCAGCTAGTCTACAGTATG,3.22,4.05,4.82,1.84,2.76,3.03,1.25,1.65,0.287
CCGACTGGGGCATAAGATTACCATAAGCCAGCCC,-0.156,-0.0949,0.359,-0.222,-0.0512,-0.577,-0.917,-0.534,-0.442
CGTCCAAGGTCAGCAGGTCATTGAAAGCGACGTG,5.08,6.83,6.69,2.59,6.04,4.26,2.98,4.67,2.36
TCATATAGGTAAATGCTAGGTGAAGGTCCGATCT,0.576,0.474,0.349,1.34,0.65,1.43,0.583,0.873,0.324
CCTACTGGGCCAAAAAGGTCATTTATGCCGATAA,4.03,4.11,3.43,0.766,4.35,2.85,0.395,4.44,2.46
ATATGTAGGTTAAGGGCCATTCAGGTTGGTTCGC,1.36,0.896,1.04,0.622,1.21,1.17,0.32,1.01,1.15
CAAACTAGGTCACCGAGGTCAAAGTCCGTGCGTA,5.47,6.99,7.18,3.46,7.09,4.93,4.37,8.34,7.68
CCTCAAAGTTCAACTAAGGTAACGTAAAGCACGC,4.3,6.18,6.74,4.41,5.11,5.29,2.38,4.88,4.44
AGAACGAGGGCAATTAGTTGATAGCACGGGTGGC,1.14,1.37,1.89,2.01,0.935,0.962,-0.172,1.13,1.41
ATCTCTCGGTAAAGATAGTTCAGTGAATGCAAAT,1.07,0.757,0.753,-0.259,0.154,0.376,0.031,0.595,0.334
AATACAGGGTCACTAGGCAAGAGTAGGTACGAAT,2.95,5.02,4.81,2.61,5.45,3.48,1.19,3.97,2.42
AGAATGAGGTTACCAAAGATCAGGGTAACGCTTG,1.37,2.15,1.95,1.3,3.07,3.1,1.43,1.6,0.478
AATATAGGGTCACTAGGCCAGAGTAGGTACGAAT,3.3,5.24,4.94,2.94,5.71,3.61,1.67,4.06,2.21
CGTCGAAGGTCAGCAGGTCAGTGAAAGCGACGTG,4.94,6.48,6.93,1.34,5.06,2.88,0.495,3.61,1
TTACCAAGGTTAAGGTCGTTGATCCCTCTGTAGA,2.57,2.63,2.31,1.41,3.4,3.73,3.45,3.3,2.83

Sequence,PBM binding z-score [1],PBM binding z-score [2],PBM binding z-score [3],PBM binding z-score [4],PBM binding z-score [5],PBM binding z-score [6],PBM binding z-score [7],PBM binding z-score [8],PBM binding z-score [9]
TCGAGTAGGTTACTAATGGGGCATTCAGCTTTCT,0.14,0.367,0.0579,0.272,0.291,-0.11,-0.967,0.0839,-0.245
CGTCCAAGGTCAATGCTAAGTCAGTGAAAGCATT,3.83,5.54,6.06,3.39,4.48,3.72,1.98,3.83,2.06
ATATGTAGGTTACATCCGGGTCATTCACGCTATG,2.82,4,2.31,1.39,3.38,3.86,2.6,,3.12
GCTTACGGGTCAAAGGTTATCGCATGAATAGAAT,3.45,7.02,5.01,2.6,9.64,3.98,0.155,5.72,1.59
GGAACGAAGGCAAGTTGATAGCAGAGTTTGATGG,-0.711,-0.376,-0.138,0.098,-0.667,-0.824,-1.3,-0.696,-0.0459
GCTGCTAGGTCAACTGATGGTTAGCTAAAGCTCG,3.25,4.51,5.52,1.85,2.81,2.94,0.862,,-0.316
AGTCAAAGTTCACTAGGTAACGTCAGATTCAGCT,3.86,5.2,5.98,4.32,4.31,1.96,0.43,3.95,3.7
GCAGACAGGTGAAACGCAGGTAACTTAGGGTGGC,0.119,0.872,0.154,-0.334,0.754,1.55,-0.353,-0.477,-0.61
AGAATGAGGTTCTACGTAGATCAGGGAAGAAAGT,-0.327,-0.12,0.0722,0.025,-0.0793,-0.0436,-0.709,-0.436,-0.322
CCTCGGAGGACAACACGAGGTCAGAGCTGCCAGA,3.53,3.58,3.22,0.871,2.23,3.57,2.8,,1.85
GCTTGGAGGACAAGGTCAGAGCTTTGTCCGTAGA,3.25,3.03,3.61,0.782,2.37,3.02,1.46,1.41,0.256
TCATATAGGTAAAAGGTGAAAGCCGGTGTGGTAA,1.74,2.11,0.955,1.45,2.92,1.56,8.19e-05,1.62,-0.0743
ATATGTAGGTTACATCCTGGTCATTCAGGCTATG,1.25,1.72,1.3,0.78,1.35,1.26,0.551,0.956,0.582
GCTTGTAGATCAATGTTAAGAAAGACTAAGCTAA,-0.892,-0.411,-0.155,0.255,-0.609,-0.166,-1.2,-0.368,-0.713
CTCGAAAGCTCGTGCTCAGGTGAGTATACCAAAC,-0.48,-0.629,-0.592,-0.295,-0.748,0.472,0.274,-0.8,-0.591
CGAACTAGGTCAGAACAGGACAGTGACGGATGAT,2,2.38,3.42,0.578,1.31,3.31,0.199,0.542,0.168
CCTTACGGGTCACGAGCTTATAGCACGACGAGCG,3.08,5.67,5.35,1.94,6.23,3.07,0.145,3.95,0.809
TGAGTGAGGTTATAAGATCAGGGAACGTTGCAAA,0.44,1.43,1.12,0.109,1.88,1.59,0.117,0.806,0.655
ATATGTAGGTTACATCCGGGTCATTCCGGCTATG,2.71,3.56,2.07,1.21,2.92,3.61,2.3,3.88,2.99
ATATGTAGTTTAAGGGTCATTCAGGTTGGTTCGC,3.9,3.91,2.88,2.39,4.82,3.37,1.71,,4.96
CCGACTGGGGCATAAGGTTACAATAAGCCAGCCC,1.61,1.66,1.08,-0.313,1.18,1.95,0.977,0.392,-0.296
GTACCAAGGTGAACAGGTCGTTGATGAGTAGGCG,1.76,1.95,1.02,-0.221,1.67,2.22,0.534,1.15,0.0817
ATCTCTAGGTAAAAGTTCAGGGAATCCCGAGGAT,2.58,2.3,2.18,0.858,2.15,1.54,0.461,1.54,1.7
ATCTCTAGGTAAACTTCAGTGAAAGATCGATAGA,0.191,0.307,0.513,0.168,0.222,0.667,0.466,0.36,0.34
ACTAGTTGGTCAGCTGAGGTCACACGCAATTCGG,4.17,4.1,4.4,1.4,4.02,5,5.12,4.46,3.63
CTAACAAGGTGAACAAGGTCGTTGATTACTATTC,1.94,1.79,1.76,1.6,1.84,3.24,1.84,6.27,2.19
